Measured values reported in PubChem BioAssay (EPA / NIEHS).
Where “and” joins values, the source holds several entries; their conditions need not be identical. Equal values may be shown once. The source holds several records for some structures; these can differ, active in one and inactive in another. Calls of active or inactive are those of the source. The calls were made as follows: active = hit-call score of the fitted dose curve at least 0.9, where 1 is the maximum; inactive = score below 0.9.

experiment: APR_HepG2_CellLoss_24hr: Apredica 24-hour HepG2 Assay for Cell Loss (AID 2282908); conditions: high-content imaging;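 as to AC50: fit in both directions so a hit may be cell loss or gain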
In short: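 Cell number is quantified by fluorescence imaging of Hoechst 33342-stained nuclei following dosing at 0.39–200 uM in 0.5% DMSO. Curves are fitted in both directions from the DMSO baseline.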

| Structure (SMILES) | outcome | AC50 |
| --- | --- | --- |
| OCCOc1ccccc1 | inactive | – |
| CC1(c2ccc(Oc3ccccc3)cc2)OC(=O)N(Nc2ccccc2)C1=O (configuration not stated) | – | 120 µM (active) |
| CC(C)(C)C(O)C(Oc1ccc(Cl)cc1)n1cncn1 (configuration not stated) | inactive | – |
| O=S1OCC2C(CO1)C1(Cl)C(Cl)=C(Cl)C2(Cl)C1(Cl)Cl (configuration not stated) | inactive | – |
| CC(C)OC(=O)Nc1cccc(Cl)c1 | inactive | – |
| COP(=S)(OC)Oc1ccc([N+](=O)[O-])cc1 | inactive | – |
| O=C(O)C(F)(F)C(F)(F)C(F)(F)C(F)(F)C(F)(F)C(F)(F)C(F)(F)F | inactive | – |
| Cc1[nH]c(=O)n(C(C)(C)C)c(=O)c1Cl | inactive | – |
| O=[N+]([O-])c1c(Cl)c(Cl)c(Cl)c(Cl)c1Cl | inactive | – |
| CCCN(CCOc1c(Cl)cc(Cl)cc1Cl)C(=O)n1ccnc1 | – | 103 µM (active) |
| O=S(=O)(O)C(F)(F)C(F)(F)C(F)(F)C(F)(F)C(F)(F)C(F)(F)C(F)(F)C(F)(F)F | – | 122 µM (active) [middle of 5 runs] |
| Oc1cc(Cl)ccc1Oc1ccc(Cl)cc1Cl | – | 90.7 µM (active) and 70.9 µM (active) and 12.8 µM (active) |
| CCC(C)(NC(=O)c1cc(Cl)c(C)c(Cl)c1)C(=O)CCl (configuration not stated) | – | 32.3 µM (active) |
| CNC(=O)Oc1ccccc1OC(C)C | inactive | – |
| CNC(=O)CSP(=S)(OC)OC | inactive | – |
| O=C1c2ccccc2C(=O)N1SC(Cl)(Cl)Cl | inactive | – |
| ClC1C(Cl)C(Cl)C(Cl)C(Cl)C1Cl (configuration not stated) | inactive | – |
| [2H]C1([2H])[n+]2ccccc2-c2cccc[n+]2C1([2H])[2H] | inactive | – |
| COC(=O)c1ccccc1CS(=O)(=O)NC(=O)Nc1nc(OC)cc(OC)n1 | inactive | – |
| CC[C@H](C)[C@H]1O[C@]2(C=C[C@@H]1C)C[C@@H]1C[C@@H](C/C=C(\C)[C@@H](O[C@H]3C[C@H](OC)[C@@H](O[C@H]4C[C@H](OC)[C@@H](O)[C@H](C)O4)[C@H](C)O3)[C@@H](C)/C=C/C=C3\CO[C@@H]4[C@H](O)C(C)=C[C@@H](C(=O)O1)[C@]34O)O2 (tested in a mixture with another compound) | – | 12.2 µM (active) |
| CNC(=O)Oc1cccc(N=CN(C)C)c1 | – | 78.6 µM (active) |
| Clc1ccccc1-c1nnc(-c2ccccc2Cl)nn1 | inactive | – |
| Cc1cc(C)nc(NC(=O)NS(=O)(=O)c2ccccc2C(=O)OC2COC2)n1 | inactive | – |
| O=C(O)COc1ccc(Cl)cc1Cl | inactive | – |
| COC(=O)c1ccccc1S(=O)(=O)NC(=O)N(C)c1nc(C)nc(OC)n1 | inactive | – |
| Oc1ccc(Cl)cc1Cc1ccccc1 | inactive | 77.3 µM (active) [middle of 6 runs] |
